Consider 23 compounds from the supplement of paper PMC10127200.

Structures can show the parent of a compound that is named as a salt.

What all share (assay): Euclidean distance of Cell Painting phenotypic profile (signed KS, 77 features) to DMSO centroid (dimensionless distance); 5 or 10 uM (library dependent); higher = stronger phenotypic change vs DMSO (phenoactivity)
Common to all, as to settings: 48 h

In one test the test system is 786-O. The procedure, abridged: (§1)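 Harmony extracted 77 features from 20X confocal images (9 fields/well) of stained cells, scoring each as a signed Kolmogorov-Smirnov statistic against same-plate vehicle wells. The cells, five cancer lines and a healthy fibroblast line, had received library compounds for 48 h at 10 or 5 uM depending on library, with 0.1% DMSO final. Phenoactivity is the Euclidean distance from each plate-position-corrected, correlation-weighted, top-dose replicate-averaged profile to the median vehicle profile.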

A further test relates to A549. The procedure, abridged:
as §1

The subject of the next test is DU145. Summed up:
as §1

The test system of the next test is FB. Summed up: as §1
For a further test, the system named is HEPG2. Summed up: as §1
The test system of a further test is OVCAR4. The procedure, abridged:
as §1

On to `COc1ccc2c(c1)C(=O)N(CCc1ccc(S(=O)(=O)NC(=O)NC3CCCCC3)cc1)C(=O)C2(C)C` [Gliquidone], for which the Euclidean distance in the test on 786-O is 1.02; in the test with A549, 0.773; in the test with DU145, 1.03; in the test on FB, 1.06; in the test on HEPG2, 3.11; with OVCAR4, 0.973.

On to `COc1cc2nccc(Oc3ccc(NC(=O)C4(C(=O)Nc5ccc(F)cc5)CC4)cc3)c2cc1OC` [Cabozantinib malate (XL184)], for which the Euclidean distance with 786-O worked out at 1.85; in the test on A549, 2.98; in the test on DU145 it was 1.3; in the test on FB it was 2.84; in the test with HEPG2, 1.89; with OVCAR4, 2.25.

Consider `O=C(O)c1ccc2c(c1)nc(Nc1cccc(Cl)c1)c1ccncc12` [CX-4945 (Silmitasertib)], for which the Euclidean distance in the test with 786-O came to 1.47; in the test on A549, 1.44; with DU145, 2.54; with FB, 1.55; in the test on HEPG2 it was 1.4; with OVCAR4 it was 1.25.

Consider `CNCCCN1c2ccccc2CCc2ccccc21` [Desipramine Hydrochloride], for which the Euclidean distance is 0.817 in the test on 786-O; 1.07 in the test on A549; 1.11 with DU145; 1.73 in the test on FB; 1.43 with HEPG2; 1.25 in the test with OVCAR4.

For the compound `NC(=O)NC1NC(=O)NC1=O` (stereo not drawn) [Allantoin], the Euclidean distance with 786-O is 0.856; with A549, 0.693; in the test on DU145 it was 1.19; in the test with FB, 0.801; in the test on HEPG2, 3.52; with OVCAR4, 1.68.

For `C[N+]1(C)CCC(OC(=O)C(O)(c2ccccc2)C2CCCC2)C1` (stereo not drawn) [Glycopyrrolate], the Euclidean distance with 786-O was determined as 1.08; with A549, 0.747; in the test with DU145, 1.06; in the test on FB it was 1.02; in the test on HEPG2, 0.678; with OVCAR4, 1.74.

Turning to `CCN(CC)CC(=O)Nc1c(C)cccc1C` [Lidocaine hydrochloride], the Euclidean distance turned out to be 0.709 in the test on 786-O; 0.8 in the test on A549; 0.919 in the test with DU145; 0.862 in the test on FB; 0.656 in the test on HEPG2; 1.35 in the test with OVCAR4.

With `Cc1cc(C)cc(OCC2CNC(=O)O2)c1` (stereo not drawn) [Metaxalone], the Euclidean distance is 0.96 in the test on 786-O; 0.856 in the test on A549; 0.745 in the test on DU145; 0.753 with FB; 0.417 in the test on HEPG2; 1.15 with OVCAR4.

With `O=C(O)c1cc(=O)c2ccccc2o1` [Chromocarb], the Euclidean distance with 786-O turned out to be 1.02; in the test with A549, 0.437; with DU145 it was 0.751; in the test with FB, 1.04; in the test with HEPG2 it was 0.887; in the test with OVCAR4, 0.727.

Turning to `O=c1ccn([C@@H]2O[C@H](CO)[C@@H](O)[C@H]2O)c(=O)[nH]1` [Uridine], the Euclidean distance amounted to 1.22 in the test on 786-O; 0.801 in the test with A549; 0.955 in the test with DU145; 0.869 in the test with FB; 1.9 in the test on HEPG2; 0.863 in the test on OVCAR4.

`COc1ccc(-c2ccc3ncc4c(c3c2)n(-c2ccc(N3CCNCC3)c(C(F)(F)F)c2)c(=O)n4C)cn1`: the Euclidean distance with 786-O was determined as 6.24; in the test on A549, 5.51; in the test on DU145, 7.61; with FB, 6.11; with HEPG2 it was 5.69; in the test with OVCAR4 it was 5.98.

For the compound `COc1cc2c(Oc3ccc(NC(=O)C4(C(=O)Nc5ccc(F)cc5)CC4)cc3F)ccnc2cc1OCCCN1CCOCC1`, the Euclidean distance is 1.39 in the test on 786-O; 2.06 in the test on A549; 1.35 in the test on DU145; 1.52 in the test with FB; 0.94 in the test on HEPG2; 3.97 with OVCAR4.

For `C#C[C@]1(O)CC[C@H]2[C@@H]3CCc4cc(O)ccc4[C@H]3CC[C@@]21C` [Ethinyl Estradiol], the Euclidean distance turned out to be 1.42 in the test with 786-O; 0.969 with A549; 1.83 with DU145; 1.09 in the test on FB; 0.768 in the test with HEPG2; 1.82 in the test with OVCAR4.

`O=C(Nc1cccc(Cl)c1)Nc1ncc(CCNc2ncnc3ccsc23)s1` [SNS-314 Mesylate]: the Euclidean distance in the test on 786-O is 1.07; in the test with A549, 1.84; with DU145, 0.974; in the test with FB it was 1.73; in the test with HEPG2, 0.589; in the test on OVCAR4 it was 1.

For the compound `C[C@@H](C(=O)Nc1ccc(Cl)cc1)C1CCC(c2ccnc3ccc(F)cc23)CC1` (stereo partly drawn), the Euclidean distance with 786-O came to 1.84; with A549, 2.05; in the test with DU145, 1.38; in the test on FB, 1.29; with HEPG2, 1.93; in the test on OVCAR4 it was 1.69.

Consider `CC[N+](CC)(CC)CCOc1cccc(OCC[N+](CC)(CC)CC)c1OCC[N+](CC)(CC)CC` [Gallamine Triethiodide], for which the Euclidean distance with 786-O was 0.82; with A549, 0.878; in the test with DU145, 1.08; with FB, 1.22; with HEPG2 it was 1.06; in the test with OVCAR4, 1.04.

As for `COc1cc2c(cc1OC)CC(=O)N(CCCN(C)C[C@H]1Cc3cc(OC)c(OC)cc31)CC2` [Ivabradine HCl], the Euclidean distance is 1.05 in the test with 786-O; 1.49 in the test on A549; 1.14 with DU145; 0.867 in the test on FB; 2.1 in the test on HEPG2; 0.925 in the test with OVCAR4.

`COc1cc(OC)c(/C=C/S(=O)(=O)Cc2ccc(OC)c(NCC(=O)O)c2)c(OC)c1`: the Euclidean distance is 2.84 in the test with 786-O; 2.83 with A549; 4.64 with DU145; 3.03 with FB; 3.6 in the test on HEPG2; 2.72 in the test with OVCAR4.

For `COc1cc(C(C)=O)ccc1OCCCN1CCC(c2noc3cc(F)ccc23)CC1` [Iloperidone], the Euclidean distance in the test with 786-O was determined as 1.83; in the test with A549 it was 1.43; in the test on DU145, 0.93; in the test on FB, 1.43; in the test with HEPG2 it was 0.503; in the test with OVCAR4 it was 1.87.

As for `CCCCCCCCCC(=O)N[C@H]1[C@H](Oc2c3cc4cc2Oc2ccc(cc2Cl)[C@@H](O[C@@H]2O[C@H](CO)[C@@H](O)[C@H](O)[C@H]2NC(C)=O)[C@@H]2NC(=O)[C@H](NC(=O)[C@@H]4NC(=O)[C@H]4NC(=O)[C@@H](Cc5ccc(c(Cl)c5)O3)NC(=O)[C@H](N)c3ccc(O)c(c3)Oc3cc(O)cc4c3)c3ccc(O)c(c3)-c3c(OC4O[C@H](CO)[C@@H](O)[C@H](O)[C@@H]4O)cc(O)cc3[C@@H](C(=O)O)NC2=O)O[C@H](CO)[C@@H](O)[C@@H]1O` (stereo partly drawn) [Teicoplanin], the Euclidean distance came out at 1.09 with 786-O; 1.18 in the test with A549; 0.773 in the test on DU145; 0.777 in the test on FB; 1.39 in the test on HEPG2; 1.07 in the test on OVCAR4.

Take `Cc1cc(C(=O)Nc2nc3cccc(Cl)c3n2[C@@H]2CCCCN(C(=O)/C=C/CN(C)C)C2)ccn1` [Nazartinib (EGF816. NVS-816)]: the Euclidean distance in the test on 786-O stood at 1.87; with A549 it was 1.93; with DU145 it was 1.67; in the test on FB it was 3.18; in the test with HEPG2, 2.99; in the test on OVCAR4, 1.9.

With `CC(C)NCC(O)c1ccc(O)c(O)c1` (stereo not drawn) [Isoprenaline HCl], the Euclidean distance stood at 1.55 with 786-O; 1.42 with A549; 1.07 with DU145; 1.04 in the test with FB; 0.596 with HEPG2; 1.2 in the test on OVCAR4.

In the case of `COc1ccc(CN(CCN(C)C)c2ncccn2)cc1` [Thonzylamine], the Euclidean distance amounted to 1.16 in the test with 786-O; 1.66 in the test with A549; 1.32 in the test on DU145; 1.44 with FB; 0.672 in the test on HEPG2; 1.89 in the test on OVCAR4.
